From PubChem BioAssay (Tox21)
Inconclusive results are not listed. Calls of active or inactive are those of the source. Unless noted, calls follow the shape of the dose curve; as a rule, active = well fitted curve in the direction sought with a large enough effect in the repeat runs; inconclusive = weak or mixed curves; inactive = no such curve, though single readings can be large; an effect the other way counts as inactive or inconclusive.

Legend:
[1] = molecular target: Aryl hydrocarbon receptor (Homo sapiens) (UniProt P35869); assay: qHTS assay to identify small molecule that activate the aryl hydrocarbon receptor (AhR) signaling pathway (AID 743085);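 also: HG2L7.5c1 human HepG2 liver cells with stably integrated DRE-driven firefly reporter; series mostly up to about 70 µM; nearly all actives have a fitted effect of over 15% in size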
Sequence of Aryl hydrocarbon receptor (Homo sapiens) (P35869 whole entry, looked up): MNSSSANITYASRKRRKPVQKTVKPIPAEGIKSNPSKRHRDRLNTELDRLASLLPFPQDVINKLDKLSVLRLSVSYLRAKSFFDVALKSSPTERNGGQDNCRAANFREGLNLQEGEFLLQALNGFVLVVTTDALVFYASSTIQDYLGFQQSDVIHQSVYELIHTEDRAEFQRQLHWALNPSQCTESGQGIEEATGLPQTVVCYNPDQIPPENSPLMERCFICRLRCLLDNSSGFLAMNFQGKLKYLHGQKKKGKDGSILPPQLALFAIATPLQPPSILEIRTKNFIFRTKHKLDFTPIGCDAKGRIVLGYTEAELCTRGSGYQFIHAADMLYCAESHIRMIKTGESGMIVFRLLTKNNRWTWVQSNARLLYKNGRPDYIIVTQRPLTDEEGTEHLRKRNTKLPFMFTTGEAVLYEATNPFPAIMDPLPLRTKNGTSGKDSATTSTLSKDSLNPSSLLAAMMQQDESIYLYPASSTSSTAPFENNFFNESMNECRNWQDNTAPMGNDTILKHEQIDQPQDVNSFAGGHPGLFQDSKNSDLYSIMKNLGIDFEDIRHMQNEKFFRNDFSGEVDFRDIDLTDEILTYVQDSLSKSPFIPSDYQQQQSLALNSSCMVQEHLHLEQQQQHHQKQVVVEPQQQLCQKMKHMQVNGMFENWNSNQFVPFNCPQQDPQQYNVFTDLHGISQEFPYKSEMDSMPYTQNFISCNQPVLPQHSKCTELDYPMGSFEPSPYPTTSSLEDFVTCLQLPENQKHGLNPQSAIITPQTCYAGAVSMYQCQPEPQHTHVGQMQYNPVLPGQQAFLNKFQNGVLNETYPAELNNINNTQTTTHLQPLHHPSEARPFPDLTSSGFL
Summary of the method: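 Luminescence read-out: ONE-Glo reagent, 30 min at room temperature, in HG2L7.5c1 HepG2 reporter cells treated 24 h at 37C. Viability was measured beforehand by CellTiter-Fluor fluorescence after 30 min at 37C.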

[2] = qHTS assay to identify small molecule that activate the aryl hydrocarbon receptor (AhR) signaling pathway - cell viability counter screen (AID 743086);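 also: HepG2 liver cells carrying the AhR DRE luciferase reporter; series mostly up to about 70 µM; nearly all actives have a fitted effect of over 45% in size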
Summary of the method: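 HepG2-AhR-luc (HG2L7.5c1) cells, 4000/well, treated 24 h at 37 C with compound; viability measured as CellTiter-Fluor fluorescence after 30 min in the same wells as the luciferase read.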

[3] = molecular target: Peroxisome proliferator-activated receptor gamma (Homo sapiens) (UniProt P37231); assay: qHTS assay to identify small molecule agonists of the peroxisome proliferator-activated receptor gamma (PPARg) signaling pathway (AID 743094; active = well fitted activation curve with a large enough effect in the signal ratio in the repeat runs, not every such curve was filed as active; the % refers to the signal ratio)
Sequence of Peroxisome proliferator-activated receptor gamma (Homo sapiens) (P37231 whole entry, looked up): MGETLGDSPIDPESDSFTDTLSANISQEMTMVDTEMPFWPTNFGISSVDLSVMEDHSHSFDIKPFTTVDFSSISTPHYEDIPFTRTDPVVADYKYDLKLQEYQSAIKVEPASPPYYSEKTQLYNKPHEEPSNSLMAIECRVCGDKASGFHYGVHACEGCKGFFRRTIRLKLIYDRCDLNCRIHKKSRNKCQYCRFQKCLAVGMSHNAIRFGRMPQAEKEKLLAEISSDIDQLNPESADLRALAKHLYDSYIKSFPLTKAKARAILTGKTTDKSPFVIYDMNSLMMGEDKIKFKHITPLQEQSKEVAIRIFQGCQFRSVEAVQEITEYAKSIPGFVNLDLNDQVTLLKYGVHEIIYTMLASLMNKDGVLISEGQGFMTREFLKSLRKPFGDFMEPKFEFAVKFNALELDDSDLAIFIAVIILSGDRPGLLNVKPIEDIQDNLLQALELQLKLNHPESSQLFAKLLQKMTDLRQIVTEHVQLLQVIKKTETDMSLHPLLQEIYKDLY
Summary of the method: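 Quantitative HTS agonist mode: stable HEK293H line with UAS-beta-lactamase reporter under PPARg control, 17 h compound exposure at 37C, fluorescence after 1 h FRET substrate loading at room temperature.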

[4] = molecular target: Peroxisome proliferator-activated receptor gamma (Homo sapiens) (UniProt P37231); assay: qHTS assay to identify small molecule antagonists of the peroxisome proliferator-activated receptor gamma (PPARg) signaling pathway (AID 743191; calls by dose curve; also: series mostly up to about 63 µM; nearly all actives have a fitted effect of over 30% in size)
Summary of the method: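 GeneBLAzer PPARg UAS-bla HEK293H cells, 5 h post-plating, exposed to compounds 17 h at 37C. LiveBLAzer B/G FRET substrate added for 1 h at room temperature; beta-lactamase reporter read by fluorescence intensity.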

[5] = qHTS assay to identify small molecule antagonists of the peroxisome proliferator-activated receptor gamma (PPARg) signaling pathway - cell viability counter screen (AID 743194); also: nearly all actives have a fitted effect of over 55% in size
Summary of the method: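 Cytotoxicity counter screen in PPARg-bla HEK293H cells, same wells as reporter assay. Compounds plus 50 nM rosiglitazone (final) for 17 h at 37 C, then viability read by CellTiter-Glo luminescence.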

[6] = qHTS assay for small molecule agonists of the antioxidant response element (ARE) signaling pathway (AID 743202; active = well fitted activation curve with a large enough effect in the signal ratio in the repeat runs, not every such curve was filed as active; the % refers to the signal ratio)
Summary of the method: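 Agonist mode reporter screen: HepG2 cells with ARE-controlled beta-lactamase are incubated with test compounds for 16 h at 37 C, and beta-lactamase activity is measured as fluorescence of cleaved B/G FRET substrate.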

[7] = qHTS assay for small molecule agonists of the antioxidant response element (ARE) signaling pathway - cell viability counter screen (AID 743203; calls by dose curve; also: nearly all actives have a fitted effect of over 55% in size)
Summary of the method: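 Seeded at 2,000 cells/well, ARE-bla HepG2 cells were incubated 5 hrs before compound addition. After 16 hrs of treatment at 37C with 5% CO2, CellTiter-Glo reagent was added and luminescence read 30 min later.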

[8] = qHTS assay for small molecule activators of the heat shock response signaling pathway - cell viability counter screen (AID 743209); also: nearly all actives have a fitted effect of over 50% in size
Summary of the method: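 First, HSE-bla HeLa cells were seeded at 1500 cells/well and kept overnight at 37 C. Next, compounds were pinned in and incubated 5 h. After the FRET substrate step, CellTiter-Glo was added and luminescence read 30 min later.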

[9] = qHTS assay to identify small molecule agonists of the peroxisome proliferator-activated receptor delta (PPARd) signaling pathway - cell viability counter screen (AID 743211); also: nearly all actives have a fitted effect of over 55% in size
Summary of the method: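 Read-out: CellTiter-Glo luminescence, 30 min RT, measured in the same wells as the beta-lactamase reporter. Cells: GeneBLAzer PPAR delta UAS-bla HEK293H, 3000 cells/well, compound exposure 17 h at 37C.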

[10] = qHTS assay to identify small molecule antagonists of the peroxisome proliferator-activated receptor delta (PPARd) signaling pathway - cell viability counter screen (AID 743213); also: nearly all actives have a fitted effect of over 50% in size
Summary of the method: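 CellTiter-Glo was added to PPARd-bla HEK293H wells following 17 h compound treatment in the presence of 300 nM L165041. Luminescence was recorded after 30 min at room temperature.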

[11] = molecular target: Peroxisome proliferator-activated receptor delta (Homo sapiens) (UniProt Q03181); assay: qHTS assay to identify small molecule antagonists of the peroxisome proliferator-activated receptor delta (PPARd) signaling pathway (AID 743215; active = well fitted inhibition curve with a large enough effect in the signal ratio in the repeat runs, not every such curve was filed as active; the % refers to the signal ratio;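 also: cells stimulated with agonist L165041 at 300 nM final during compound exposure; series mostly up to about 62 µM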)
Sequence of Peroxisome proliferator-activated receptor delta (Homo sapiens) (Q03181 whole entry, looked up): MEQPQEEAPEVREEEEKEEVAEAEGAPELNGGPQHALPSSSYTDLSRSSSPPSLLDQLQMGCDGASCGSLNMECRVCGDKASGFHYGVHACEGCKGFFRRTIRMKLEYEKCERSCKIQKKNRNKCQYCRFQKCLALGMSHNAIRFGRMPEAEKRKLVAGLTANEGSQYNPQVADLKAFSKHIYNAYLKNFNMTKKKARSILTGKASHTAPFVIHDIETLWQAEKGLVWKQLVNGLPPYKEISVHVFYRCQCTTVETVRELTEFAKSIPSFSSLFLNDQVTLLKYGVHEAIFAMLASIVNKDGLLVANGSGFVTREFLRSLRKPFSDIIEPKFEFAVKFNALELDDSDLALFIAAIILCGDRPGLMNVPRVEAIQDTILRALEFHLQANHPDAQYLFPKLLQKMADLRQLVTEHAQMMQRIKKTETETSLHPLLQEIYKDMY
Summary of the method: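 Inhibition of L165041-driven (300 nM final) PPARd signaling is scored in HEK293H UAS-bla cells. Exposure lasts 17 h at 37 C; beta-lactamase activity is then read by FRET substrate fluorescence after 2 h at room temperature.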

[12] = qHTS assay to identify small molecule agonists of the farnesoid-X-receptor (FXR) signaling pathway - cell viability counter screen (AID 743218); also: nearly all actives have a fitted effect of over 45% in size
Summary of the method: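 Cytotoxicity counter-screen run in parallel, same wells: FXR-UAS-bla HEK 293T cells dosed 16 h at 37 C, viability read by CellTiter-Glo luminescence after 30 min at room temperature.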

[13] = qHTS assay to identify small molecule antagonists of the farnesoid-X-receptor (FXR) signaling pathway - cell viability counter screen (AID 743221; active = well fitted cell-killing curve with a large enough effect in the repeat runs, not every such curve was filed as active; also: nearly all actives have a fitted effect of over 50% in size)
Summary of the method: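 HEK 293T FXR-bla cells, 5 h pre-incubation; compound + CDCA 50 uM final, 16 h, 37 C; beta-lactamase FRET read first, then CellTiter-Glo luminescence, 30 min RT.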

[14] = molecular target: Vitamin D3 receptor (Homo sapiens) (UniProt P11473); assay: qHTS assay to identify small molecule agonists of the vitamin D receptor (VDR) signaling pathway (AID 743222; calls by dose curve)
Sequence of Vitamin D3 receptor (Homo sapiens) (P11473 whole entry, looked up): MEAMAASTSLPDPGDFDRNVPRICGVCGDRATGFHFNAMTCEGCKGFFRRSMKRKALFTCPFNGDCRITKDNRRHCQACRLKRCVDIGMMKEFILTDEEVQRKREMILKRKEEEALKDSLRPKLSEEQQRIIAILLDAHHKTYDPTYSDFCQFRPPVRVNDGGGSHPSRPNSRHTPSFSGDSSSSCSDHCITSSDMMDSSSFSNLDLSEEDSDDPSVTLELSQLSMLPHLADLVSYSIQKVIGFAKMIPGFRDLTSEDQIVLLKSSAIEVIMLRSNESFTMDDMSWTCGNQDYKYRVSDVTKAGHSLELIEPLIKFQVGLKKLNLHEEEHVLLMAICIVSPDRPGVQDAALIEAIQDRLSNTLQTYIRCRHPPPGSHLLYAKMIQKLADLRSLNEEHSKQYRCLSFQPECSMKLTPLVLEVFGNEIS
Summary of the method: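 Quantitative HTS agonist-mode screen: compounds in DMSO were pin-transferred onto VDR-bla cells and incubated 16 h at 37C, 5% CO2. Reporter activity was detected with LiveBLAzer B/G FRET substrate after 2 h at room temperature.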

[15] = molecular target: Vitamin D3 receptor (Homo sapiens) (UniProt P11473); assay: qHTS assay to identify small molecule antagonists of the vitamin D receptor (VDR) signaling pathway (AID 743223; active = well fitted inhibition curve with a large enough effect in the signal ratio in the repeat runs, not every such curve was filed as active; the % refers to the signal ratio)
Summary of the method: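 Beta-lactamase reporter read-out: FRET substrate fluorescence after 2 h at room temperature, following 16 h exposure of VDR-bla cells to test compound plus 3 nM (final) 1alpha,25-dihydroxyvitamin D3 agonist at 37C.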

[16] = molecular target: Peroxisome proliferator-activated receptor delta (Homo sapiens) (UniProt Q03181); assay: qHTS assay to identify small molecule agonists of the peroxisome proliferator-activated receptor delta (PPARd) signaling pathway (AID 743212; calls by dose curve)
Summary of the method: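 Quantitative high-throughput agonist screen in a HEK293H beta-lactamase reporter line under UAS control. Compounds in DMSO, at 37 C. Fluorescence read after 2 h with FRET substrate at room temperature.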

[17] = molecular target: Bile acid receptor (Homo sapiens) (UniProt Q96RI1); assay: qHTS assay to identify small molecule agonists of the farnesoid-X-receptor (FXR) signaling pathway (AID 743220; active = well fitted activation curve with a large enough effect in the signal ratio in the repeat runs, not every such curve was filed as active; the % refers to the signal ratio)
Sequence of Bile acid receptor (Homo sapiens) (Q96RI1 whole entry, looked up): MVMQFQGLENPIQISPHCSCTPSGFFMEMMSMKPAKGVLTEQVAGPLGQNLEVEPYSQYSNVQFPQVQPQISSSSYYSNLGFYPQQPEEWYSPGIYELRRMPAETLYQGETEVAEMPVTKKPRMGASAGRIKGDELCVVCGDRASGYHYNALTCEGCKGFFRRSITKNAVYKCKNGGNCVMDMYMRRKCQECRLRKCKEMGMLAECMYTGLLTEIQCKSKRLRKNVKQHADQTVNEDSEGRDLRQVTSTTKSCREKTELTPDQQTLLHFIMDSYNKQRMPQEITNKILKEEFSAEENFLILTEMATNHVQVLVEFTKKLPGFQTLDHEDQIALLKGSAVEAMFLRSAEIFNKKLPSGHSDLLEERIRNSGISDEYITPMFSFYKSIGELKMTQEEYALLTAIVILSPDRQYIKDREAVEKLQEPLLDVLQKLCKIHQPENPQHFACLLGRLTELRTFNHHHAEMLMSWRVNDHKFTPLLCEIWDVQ
Summary of the method: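 Beta-lactamase reporter under UAS control in GeneBLAzer FXR HEK 293T cells (5000/well) measured with LiveBLAzer FRET substrate after 2 h at room temperature. Compound exposure lasted 16 h at 37C.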

[18] = qHTS assay for small molecule activators of the heat shock response signaling pathway (AID 743210; active = well fitted activation curve with a large enough effect in the signal ratio in the repeat runs, with a control signal flat, not every such curve was filed as active; the % refers to the signal ratio;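 also: HeLa cells with beta-lactamase reporter driven by heat shock elements; series mostly up to about 63 µM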)
Summary of the method: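 Quantitative high-throughput format using an engineered HeLa line in which heat shock response elements drive beta-lactamase; after 5 h with compound, cells received a B/G FRET substrate and fluorescence was read.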

[19] = qHTS assay to identify aromatase inhibitors - cell viability counter screen (AID 743084);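 also: cells stimulated with testosterone during compound exposure; nearly all actives have a fitted effect of over 55% in size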
[20] = molecular target: Bile acid receptor (Homo sapiens) (UniProt Q96RI1); assay: qHTS assay to identify small molecule antagonists of the farnesoid-X-receptor (FXR) signaling pathway (AID 743217; active = well fitted inhibition curve with a large enough effect in the signal ratio in the repeat runs, not every such curve was filed as active; the % refers to the signal ratio)
Summary of the method: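 Antagonist mode against 50 uM (final) chenodeoxycholic acid stimulation in FXR-bla HEK 293T cells, 16 h at 37 °C. Inhibition detected as reduced beta-lactamase activity via LiveBLAzer B/G FRET fluorescence after 2 h at room temperature.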

Measured: Potency

Cc1ccccc1C(=O)O
not listed: [16] | [17] | [18] | [19] | [20]
inactive: all other assays above

O=C(O)CCNC(=O)c1ccc(N=Nc2ccc(O)c(C(=O)O)c2)cc1
not listed: [2] | [12] | [14] | [15] | [18] | [19] | [20]
inactive: all other assays above

N#CCN(CC#N)CCN(CC#N)CC#N
not listed: [1] | [3] | [4] | [12] | [17] | [19] | [20]
inactive: all other assays above

CC(=O)NC(Cc1ccccc1)C(=O)O (configuration not stated)
inactive: [19] | [4] | [7] | [8] | [9] | [10] | [11] | [12] | [17] | [14] | [15]

CC(O)CN(CCCN(C)C)CCCN(C)C (configuration not stated)
inactive: [2] | [6] | [8] | [18] | [9] | [10] | [13] | [14] | [15]

Cc1cc(C)cc(OCC2CNC(=O)O2)c1 (configuration not stated)
not listed: [1] | [2] | [3] | [4] | [8] | [11] | [17]
inactive: all other assays above

O=C1C(CCS(=O)c2ccccc2)C(=O)N(c2ccccc2)N1c1ccccc1 (configuration not stated)
inactive: [19] | [3] | [6] | [7] | [8] | [18] | [10] | [11] | [12] | [13]

O=C(CCOCCOCCOCCOCCC(=O)Nc1c(I)cc(I)c(C(=O)O)c1I)Nc1c(I)cc(I)c(C(=O)O)c1I
inactive: [5] | [6] | [7] | [8] | [18] | [9] | [10] | [12] | [13] | [14] | [15]

C(=C(c1ccccc1)c1ccccc1)c1ccccc1
not listed: [1] | [2] | [4] | [5] | [6] | [9] | [15] | [17]
inactive: all other assays above

CCN1CCN(c2cc3c(cc2F)c(=O)c(C(=O)O)cn3C2CC2)CC1
not listed: [4] | [9] | [11] | [15] | [17] | [19] | [20]
inactive: all other assays above

NC(=O)CCCCC1CCSS1 (configuration not stated)
not listed: [4] | [6] | [12] | [15] | [16] | [17] | [18] | [19]
inactive: all other assays above
